{"source": "ChEMBL document CHEMBL1201862", "about": "“PubChem BioAssay data set” (2004)", "note": "The campaign covered roughly 28,000 sequences. About 1,300 (4.6%) were called active. No stated cut-off is given here; in the data, active = GI50 up to about 1.1 µM and inactive = higher. This excerpt belongs to a sample that is enriched for actives. Results with a measured potency or affinity are listed apart.", "data": [{"test_system": "MDA-N", "units": {"GI50": "µM"}, "values": [{"substance": "[Bis(aminomethyl)pentamethylenesilane]dichloropaltinum(II), CHEMBL2146202", "GI50": 2.42}, {"substance": "[Bis(aminomethyl)pentamethylenesilane]tetrachloropaltinum(IV), CHEMBL2146204", "GI50": 0.935}, {"substance": "[Bis(aminomethyl)dimethylsilane]tetrachloroplatinum(IV), CHEMBL2146190", "GI50": 15.9}, {"substance": "[Bis(aminomethyl)tetramethylenesilane]tetrachloropaltinum(IV), CHEMBL2146189", "GI50": 2.72}, {"substance": "CISPLATIN, CHEMBL11359", "GI50": 6.18}, {"substance": "[Bis(aminomethyl)tetramethylenesilane]dichloropaltinum(II), CHEMBL2146205", "GI50": 6.89}]}]}
